Source: PubChem BioAssay (Tox21)
Records with an inconclusive call do not appear. Activity calls are given as the source filed them. Unless noted, the call rests on the fitted dose curve; in most records, active means well fitted curve in the direction sought with a large enough effect in the repeat runs; inconclusive means weak or mixed curves; inactive means no such curve, though single readings can be large; an effect the other way counts as inactive or inconclusive.

Assays:
[1] = A CellTox Green Cytotoxicity Assay to monitor cytotoxicity in HepG2 cells - 0 hour (AID 1224882); further: nearly all actives have a fitted effect of over 35% in size
Procedure, shortened: (§1)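 First, HepG2 cells (600/well) mixed with reagent were plated; second, after 5 h at 37 C they received compounds via pintool; third, fluorescence was measured at 0 h through 40 h at 8 h intervals.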

[2] = A CellTox Green Cytotoxicity Assay to monitor cytotoxicity in HepG2 cells - 32 hour (AID 1224883); further: nearly all actives have a fitted effect of over 50% in size; further: potency means the concentration at half of the fitted maximal effect
Procedure, shortened: as §1

[3] = A CellTox Green Cytotoxicity Assay to monitor cytotoxicity in HEK293 cells - 8 hour (AID 1224884); further: nearly all actives have a fitted effect of over 35% in size
Procedure, shortened: (§2)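 Dead-cell fluorescence measured kinetically: asymmetric cyanine dye, HEK293, 600 cells/well, 5 h settle, 23 nL cpd/DMSO, 37 C, reads 0–40 h every 8 h.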

[4] = qHTS RealTime-Glo MT Cell Viability Assay in HepG2 cells - 16 hour (AID 1224885); further: nearly all actives have a fitted effect of over 50% in size
Procedure, shortened: (§3)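 qHTS, HepG2, 600 cells/well, RealTime-Glo (NanoLuc + prosubstrate) added with cells; 5 h preincubation; DMSO compound addition; 37 C; luminescence at 0/8/16/24/32/40 h.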

[5] = qHTS RealTime-Glo MT Cell Viability Assay in HEK293 cells - 24 hour (AID 1224886); further: top concentration of the series differs between compounds; nearly all actives have a fitted effect of over 50% in size
Procedure, shortened: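 Assay medium contained NanoLuc luciferase plus cell-permeant prosubstrate, added with HEK293 cells at 600 cells/well. After 5 h at 37 C/5% CO2 compounds were added; plates stayed at 37 C for 40 h with serial luminescence reads.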

[6] = qHTS RealTime-Glo MT Cell Viability Assay in HEK293 cells - 8 hour (AID 1224887); further: top concentration of the series differs between compounds; nearly all actives have a fitted effect of over 50% in size
Procedure, shortened: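 600 HEK293 cells per well, dispensed already mixed with RealTime-Glo MT reagents. Compound dosing came 5 h later. The same wells were read for luminescence at 0, 8, 16, 24, 32 and 40 h of exposure at 37 C.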

[7] = A CellTox Green Cytotoxicity Assay to monitor cytotoxicity in HEK293 cells - 16 hour (AID 1224888); further: nearly all actives have a fitted effect of over 35% in size
Procedure, shortened: as §2

[8] = qHTS RealTime-Glo MT Cell Viability Assay in HepG2 cells - 0 hour (AID 1224889); further: nearly all actives have a fitted effect of over 50% in size; further: potency means the concentration at half of the fitted maximal effect
Procedure, shortened: as §3

[9] = A CellTox Green Cytotoxicity Assay to monitor cytotoxicity in HepG2 cells - 8 hour (AID 1224890); further: nearly all actives have a fitted effect of over 45% in size
Procedure, shortened: as §1

[10] = qHTS assay to identify small molecule antagonists of the estrogen receptor alpha (ER-alpha) signaling pathway using the BG1 cell line in the presence of 0.1 nM 17-beta-estradiol - cell viability counter screen (AID 1259241); further: nearly all actives have a fitted effect of over 40% in size
Procedure, shortened: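 Estradiol-stimulated (0.1 nM) VM7Luc4E2 cells exposed to compounds 22 hr; viability measured by fluorescence of cleaved CellTiter-Fluor substrate after 30 min.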

[11] = qHTS assay to identify small molecule antagonists of the androgen receptor (AR) signaling pathway using the MDA cell line in the presence of 0.5 nM R1881 - cell viability counter screen (AID 1259242); further: nearly all actives have a fitted effect of over 45% in size
Procedure, shortened: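 qHTS format. MDA-kb2 (MMTV-luc, AR/GR responsive) + cpd + 0.5 nM R1881 final, 16 hr 37C/0% CO2 → CellTiter-Fluor 30 min → fluorescence intensity.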

[12] = biological target: Estrogen receptor (Homo sapiens) (UniProt P03372); experiment: qHTS assay to identify small molecule antagonists of the estrogen receptor alpha (ER-alpha) signaling pathway using the BG1 cell line in the presence of 0.1 nM 17-beta-estradiol (AID 1259244); further: nearly all actives have a fitted effect of over 50% in size
Procedure, shortened: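 Reporter is a stably transfected luciferase under four estrogen responsive elements in VM7Luc4E2 cells expressing native full-length ER-alpha; inhibition of 0.1 nM (final) 17beta-estradiol-driven signal over 22 h is read by luminescence.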

[13] = qHTS assay to identify small molecule HDAC inhibitors (AID 1259364);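 further: wild-type HCT-116 cells with endogenous class I/II HDAC activity; top concentration of the series differs between compounds; nearly all actives have a fitted effect of over 45% in size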
Procedure, shortened: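 Quantitative high-throughput format: overnight-seeded HCT-116 cells got compounds for 2 hr at 37C; HDAC-Glo I/II reagent added, 30 min RT, luminescence measured.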

[14] = qHTS assay to identify small molecule HDAC inhibitors - cell viability counter screen (AID 1259365)
Procedure, shortened: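 After overnight seeding at 1,500 cells per well, wild-type HCT-116 cultures took up compounds in DMSO for 2hr at 37 C. Viable cell content came from luminescence with CellTiter-Glo.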

[15] = qHTS assay to identify small molecule agonists of the sonic hedgehog signaling (Shh) pathway - cell viability counter screen (AID 1259366); further: nearly all actives have a fitted effect of over 50% in size
Procedure, shortened: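 Same-well cytotoxicity read. Gli1-Luc reporter 3T3 cells; compounds 24hr, 37C/5% CO2; CellTiter-Fluor fluorescence.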

[16] = qHTS assay to identify small molecule antagonists of the sonic hedgehog signaling (Shh) pathway - cell viability counter screen (AID 1259367); further: nearly all actives have a fitted effect of over 55% in size
Procedure, shortened: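 Viability was read by CellTiter-Fluor fluorescence in the same wells, reagent added 23 hr into compound treatment and incubated 1 hr at 37C. The 3T3 Gli1-Luc reporter cells (2,000/well) received conditioned medium after compound and ran 24 hr.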

[17] = qHTS assay to identify small molecule agonists of the sonic hedgehog signaling (Shh) pathway (AID 1259368; calls by dose curve;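 further: NIH/3T3-derived 3T3Gli1-Luc cells carrying a stable Gli1-driven firefly luciferase reporter; series mostly up to about 92 µM; nearly all actives have a fitted effect of over 15% in size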)
Procedure, shortened: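 Quantitative high-throughput format using a Gli1-driven firefly luciferase reporter line derived from NIH/3T3 cells. After a 24 hr compound treatment at 37 C and 5% CO2, luminescence reported Gli1 response element activity.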

[18] = qHTS assay to identify small molecule antagonists of the sonic hedgehog signaling (Shh) pathway (AID 1259369; calls by dose curve; further: nearly all actives have a fitted effect of over 45% in size; further: potency means the concentration at half of the fitted maximal effect)
Procedure, shortened: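 Stable Gli1-Luc reporter NIH/3T3 clone; quantitative HTS in stimulated mode with conditioned medium. Luminescence measured after 24hr compound treatment at 37 C.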

[19] = biological target: Androgen receptor (Homo sapiens) (UniProt P10275); experiment: qHTS assay to identify small molecule antagonists of the androgen receptor (AR) signaling pathway using the MDA cell line in the presence of 0.5 nM R1881 (AID 1259243); further: nearly all actives have a fitted effect of over 50% in size
Procedure, shortened: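 Antagonist mode quantitative HTS in MDA-kb2 MMTV-luciferase cells, agonist R1881 at 0.5 nM final, 16 hr exposure at 37C and 0% CO2, luminescent detection.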
On the % scale 0 is the no-effect control and ±100 the full control effect.

Sequence of Androgen receptor (Homo sapiens) (P10275 whole entry, looked up): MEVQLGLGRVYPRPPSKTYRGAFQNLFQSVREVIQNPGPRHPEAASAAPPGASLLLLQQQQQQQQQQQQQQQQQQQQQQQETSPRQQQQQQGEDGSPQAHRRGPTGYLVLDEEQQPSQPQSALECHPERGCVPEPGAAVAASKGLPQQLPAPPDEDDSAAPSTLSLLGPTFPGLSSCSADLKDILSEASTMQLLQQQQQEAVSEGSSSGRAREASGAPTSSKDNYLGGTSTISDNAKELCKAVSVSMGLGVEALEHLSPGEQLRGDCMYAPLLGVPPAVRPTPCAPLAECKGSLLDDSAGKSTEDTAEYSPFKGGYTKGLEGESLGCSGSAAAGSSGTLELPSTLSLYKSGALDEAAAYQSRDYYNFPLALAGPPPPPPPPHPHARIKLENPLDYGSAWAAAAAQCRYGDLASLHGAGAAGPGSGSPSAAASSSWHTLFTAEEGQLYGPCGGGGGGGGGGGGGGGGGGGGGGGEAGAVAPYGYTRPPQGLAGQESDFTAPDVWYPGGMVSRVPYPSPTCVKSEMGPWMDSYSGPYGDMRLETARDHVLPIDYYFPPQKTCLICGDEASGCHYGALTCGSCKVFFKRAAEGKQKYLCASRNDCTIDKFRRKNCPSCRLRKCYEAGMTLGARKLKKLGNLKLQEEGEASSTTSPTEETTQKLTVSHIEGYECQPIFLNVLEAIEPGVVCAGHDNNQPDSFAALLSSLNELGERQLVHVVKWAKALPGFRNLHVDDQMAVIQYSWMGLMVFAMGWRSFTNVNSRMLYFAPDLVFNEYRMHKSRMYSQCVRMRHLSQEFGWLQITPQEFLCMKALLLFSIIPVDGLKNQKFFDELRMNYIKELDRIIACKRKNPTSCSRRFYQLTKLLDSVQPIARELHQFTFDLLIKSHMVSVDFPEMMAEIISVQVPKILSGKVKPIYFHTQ
Sequence of Estrogen receptor (Homo sapiens) (P03372 whole entry, looked up): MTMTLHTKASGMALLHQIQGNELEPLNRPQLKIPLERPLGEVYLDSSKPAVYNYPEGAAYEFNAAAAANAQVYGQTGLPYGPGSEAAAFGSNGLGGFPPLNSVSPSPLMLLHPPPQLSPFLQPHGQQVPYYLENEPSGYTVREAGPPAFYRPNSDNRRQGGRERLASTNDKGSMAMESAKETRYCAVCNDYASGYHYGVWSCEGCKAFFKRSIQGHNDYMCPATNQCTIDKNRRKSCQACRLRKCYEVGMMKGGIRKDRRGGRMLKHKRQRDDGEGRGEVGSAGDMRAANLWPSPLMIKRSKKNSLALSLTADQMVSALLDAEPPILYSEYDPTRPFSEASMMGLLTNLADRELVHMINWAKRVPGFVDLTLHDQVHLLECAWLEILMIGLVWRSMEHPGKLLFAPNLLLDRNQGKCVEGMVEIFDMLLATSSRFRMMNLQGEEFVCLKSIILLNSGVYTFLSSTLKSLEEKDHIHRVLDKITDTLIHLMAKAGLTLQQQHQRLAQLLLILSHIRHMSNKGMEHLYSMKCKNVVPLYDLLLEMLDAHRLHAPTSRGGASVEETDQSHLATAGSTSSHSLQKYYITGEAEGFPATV

CN1Cc2cc(C(=O)N3CCC(C4CCNCC4)CC3)ccc2NC(CC(=O)O)C1=O (stereo not given)
inactive: Potency [1] | Potency [2] | Potency [3] | Potency [4] | Potency [5] | Potency [6] | Potency [7] | Potency [8] | Potency [9] | Potency [10] | Potency [11] | Potency [12] | Potency [13] | Potency [14] | Potency [15] | Potency [16] | outcome [17] | Potency [18]

Nc1cccc(S(=O)(=O)c2cccc(N)c2)c1
inactive: Potency [1] | Potency [2] | Potency [3] | Potency [4] | Potency [5] | Potency [6] | Potency [7] | Potency [8] | Potency [9] | Potency [10] | Potency [11] | Potency [12] | Potency [13] | Potency [14] | Potency [15] | Potency [16] | outcome [17] | Potency [18]

C/C(=C(\CCOP(=O)(O)O)SC(=O)c1ccccc1)N(C=O)Cc1cnc(C)nc1N
inactive: cytotoxicity [1] 4.51% [at 6.97 µM] | cytotoxicity increase [2] -0.701% [at 6.97 µM] | cytotoxicity increase [3] -3.85% [at 6.97 µM] | activity change, negative = cytotoxic [4] 1.38% [at 6.97 µM] | activity change, negative = cytotoxicity [5] 2.35% [at 6.97 µM] | activity change, negative = cytotoxicity [6] 3.68% [at 6.97 µM] | activity change [7] -2.42% [at 6.97 µM, stronger effect = higher value] | activity change, negative = cytotoxicity [8] 4.53% [at 6.97 µM] | cytotoxicity increase [9] 0.403% [at 6.97 µM] | activity change, negative = cytotoxicity [10] -4.04% [at 8.39 µM] | viability change, negative = cytotoxic [11] 2.34% [at 8.39 µM] | activity, negative = inhibition [19] 2.6% [at 8.39 µM] | activity change, negative = inhibition [12] 5.19% [at 8.39 µM] | activity change, negative = inhibition [13] -1.49% [at 8.39 µM] | activity change, negative = cytotoxicity [14] 6.82% [at 8.39 µM] | viability change, negative = cytotoxic [15] -1.58% [at 8.39 µM] | viability change, negative = cytotoxic [16] 0.0493% [at 8.39 µM] | activity change [17] 0.138% [at 8.39 µM] | activity change, negative = inhibition [18] 1.8% [at 8.39 µM]

C[C@@H]1C[C@H]2O[C@@]3(O[C@@H]2C(C)(C)O)[C@H](O)[C@@]2(C)[C@@H]4CC[C@H]5C(C)(C)[C@@H](O[C@@H]6OC[C@@H](O)[C@H](O)[C@H]6O)CC[C@@]56C[C@@]46CC[C@]2(C)[C@@H]13
active: Potency [8] 2.16 µM
inactive: Potency [1] | Potency [2] | Potency [3] | Potency [4] | Potency [5] | Potency [6] | Potency [7] | Potency [9] | Potency [10] | Potency [11] | Potency [19] | Potency [12] | Potency [13] | Potency [14] | Potency [15] | Potency [16] | outcome [17]

CN(C)CCOC(c1ccccc1)c1ccc(Br)cc1 (stereo not given)
inactive: Potency [1] | Potency [3] | Potency [4] | Potency [5] | Potency [6] | Potency [7] | Potency [8] | Potency [9] | Potency [10] | Potency [11] | Potency [19] | Potency [12] | Potency [13] | Potency [14] | Potency [16] | outcome [17]
active: Potency [2] 23.9 µM | Potency [18] 2.11 µM

CCOC(=O)C(=O)CCc1ccccc1
inactive: Potency [1] | Potency [2] | Potency [3] | Potency [4] | Potency [5] | Potency [6] | Potency [7] | Potency [8] | Potency [9] | Potency [10] | Potency [11] | Potency [19] | Potency [12] | Potency [13] | Potency [14] | Potency [15] | Potency [16] | outcome [17] | Potency [18]
